The values that follow come from PubChem BioAssay (EPA / NIEHS).

SMILES strings stand for the structures. Records with an inconclusive call do not appear. The source made the active and inactive calls. Rule for the calls: active = hit-call score of the fitted dose curve at least 0.9, where 1 is the maximum; inconclusive = response in the unintended direction; inactive = score below 0.9.

For the test, the target named is sheep Cyclooxygenase-1 (Cox1), PTGS1 (gene 443551) (UniProt P05979). As to the kind of experiment: NVS_ENZ_oCOX1: NovaScreen (NVS) Enzymatic Assay for sheep Cyclooxygenase-1 (Cox1) (AID 2283239).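 Note: actives reduce cyclooxygenase activity so potencies are for inhibitors.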 As for the experimental part: NVS_ENZ_oCOX1 is a biochemical, single-readout assay that uses extracted gene-proteins from Ovine seminal vesicles in a tissue-based cell-free assay. Measurements were taken 0.66 hour after chemical dosing in a 96-well plate.NVS_ENZ_oCOX1 is one of one assay component(s) measured or calculated from the NVS_ENZ_oCOX1 assay. It is designed to make measurements of enzyme activity, a form of enzyme reporter, as detected with absorbance signals by Colorimetric technology.Data from the assay component NVS_ENZ_oCOX1 was analyzed into 1 assay endpoint. This assay endpoint, NVS_ENZ_oCOX1, was analyzed in the positive analysis fitting direction relative to DMSO as the negative control and baseline of activity. Using a type of enzyme reporter, loss-of-signal activity can be used to understand changes in the enzymatic activity as they relate to the gene PTGS1. Furthermore, this assay endpoint can be referred to as a primary readout, because this assay has produced multiple assay endpoints where this one serves a enzymatic activity function. To generalize the intended target to other relatable targets, this assay endpoint is annotated to the oxidoreductase intended target family, where the subfamily is cyclooxygenase.
Sequence of sheep Cyclooxygenase-1 (Cox1), PTGS1 (gene 443551) (P05979 whole entry, looked up): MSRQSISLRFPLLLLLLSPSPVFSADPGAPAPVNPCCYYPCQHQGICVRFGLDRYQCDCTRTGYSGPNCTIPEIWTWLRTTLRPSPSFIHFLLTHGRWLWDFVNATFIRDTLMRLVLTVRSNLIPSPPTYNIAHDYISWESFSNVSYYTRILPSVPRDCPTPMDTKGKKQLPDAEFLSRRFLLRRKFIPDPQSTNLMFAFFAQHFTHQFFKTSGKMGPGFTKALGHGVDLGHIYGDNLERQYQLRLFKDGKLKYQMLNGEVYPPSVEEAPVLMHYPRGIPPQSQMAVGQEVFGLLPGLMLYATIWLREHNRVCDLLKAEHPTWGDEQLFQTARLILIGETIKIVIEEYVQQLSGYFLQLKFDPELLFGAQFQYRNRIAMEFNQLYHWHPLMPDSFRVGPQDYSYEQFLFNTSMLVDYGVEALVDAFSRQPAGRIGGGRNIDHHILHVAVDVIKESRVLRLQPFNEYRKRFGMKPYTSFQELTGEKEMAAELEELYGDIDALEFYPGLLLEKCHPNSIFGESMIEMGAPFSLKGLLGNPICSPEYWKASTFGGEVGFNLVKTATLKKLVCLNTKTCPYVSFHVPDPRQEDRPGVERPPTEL
Binding assays used specific radioligands (tritiated, iodinated) with non-radioactive competitive displacement ligands in agonist or antagonist protocols (as indicated) and various reference compounds and inhibitors to titrate specific binding to receptors and transporters. Most enzyme assays (CYPs, kinases, phosphatases, proteases, HDACs) used recombinant protein and specific substrates (fluorescence mostly, some colorimetric and radioactive) and inhibitors, followed by a biochemical separation of substrate and product. All assays for the biochemical HTS were initially run in duplicate at a single concentration (10 uM for CYP450 assays and 25 uM for all others). […] Each assay was run with positive and negative controls, and concurrent controls on every plate. The follow-up (secondary) screen tested active chemical-pairs in concentration series, as well as a few additional assays not tested in the primary screen, some selected negative inactives, and several cases re-run in the concentration series for confirmatory purposes.
`CC(=O)S[C@H](C(=O)N[C@H]1Cc2ccccc2[C@H]2CCC[C@@H](C(=O)O)N2C1=O)C(C)C`: the outcome was inactive. On the same count and under the same terms, next, `C#CC(O)C(CC)CCCC` (stereo not drawn): “inactive”. In general, AC50 refers to the concentration giving half of the maximal activity seen. In the case of `CCN(CC)CCOc1ccc(C(=C(Cl)c2ccccc2)c2ccccc2)cc1`, the AC50 is 4.39 µM (active).

As for `S=c1[nH]c2ccccc2s1`, the AC50 was 8.91 µM (active). Same read-out and setting: next, `O=C1c2c(O)cccc2Cc2cccc(O)c21`: 3.2 µM (active). As for `Cn1cnc2c1c(=O)[nH]c(=O)n2C`, the outcome was inactive. Turning to `COc1ccc(OC(F)(F)F)cc1CN[C@H]1CCCN[C@H]1c1ccccc1`, the concentration at half-maximal activity (AC50) is 11.6 µM (active). As for `CSc1ccc(Oc2ccc(S(N)(=O)=O)cc2CN(C)C)cc1C`, the outcome was inactive. On the same count and under the same terms, the same measure for `Oc1ccc(O)cc1`: “inactive”.

Consider `COC(=O)[C@H]1[C@H]2C[C@@H]3c4[nH]c5cc(OC)ccc5c4CCN3C[C@H]2C[C@@H](OC(=O)c2cc(OC)c(OC)c(OC)c2)[C@@H]1OC`, for which the concentration at half-maximal activity (AC50) is 19.5 µM (active). `Nc1nc(=S)c2[nH]cnc2[nH]1`: the concentration at half-maximal activity (AC50) is 2.25 µM (active).

In the case of `NC(=Nc1ccccc1)Nc1ccccc1`, the outcome was inactive. In the case of `O=[Si]=O`, the outcome was inactive.
